# Experimental data taken from PubChem BioAssay AID602143 (Vanderbilt Specialized Chemistry Center, 2011).
# Values joined by “and” are separate entries in the source; they are usually repeats but may differ in a detail not shown here. Equal entries are not always repeated. A structure can be active in one record and inactive in another. Active and inactive are the calls of the source. Rule as the data show it: active = remaining activity below about 50%; inactive = the rest.
# Molecular target: Phospholipase D2 (Homo sapiens) (UniProt O14939)
# Test: PLD2 inhibitors in cells, cell-based, HEK293, single concentration (AID 602143);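 also: tested at 200 nM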
# Details: HEK293 cellular PLD2 activity, percent of control; stronger effect = lower value
# Chain of Phospholipase D2 (Homo sapiens) (O14939 whole entry, looked up): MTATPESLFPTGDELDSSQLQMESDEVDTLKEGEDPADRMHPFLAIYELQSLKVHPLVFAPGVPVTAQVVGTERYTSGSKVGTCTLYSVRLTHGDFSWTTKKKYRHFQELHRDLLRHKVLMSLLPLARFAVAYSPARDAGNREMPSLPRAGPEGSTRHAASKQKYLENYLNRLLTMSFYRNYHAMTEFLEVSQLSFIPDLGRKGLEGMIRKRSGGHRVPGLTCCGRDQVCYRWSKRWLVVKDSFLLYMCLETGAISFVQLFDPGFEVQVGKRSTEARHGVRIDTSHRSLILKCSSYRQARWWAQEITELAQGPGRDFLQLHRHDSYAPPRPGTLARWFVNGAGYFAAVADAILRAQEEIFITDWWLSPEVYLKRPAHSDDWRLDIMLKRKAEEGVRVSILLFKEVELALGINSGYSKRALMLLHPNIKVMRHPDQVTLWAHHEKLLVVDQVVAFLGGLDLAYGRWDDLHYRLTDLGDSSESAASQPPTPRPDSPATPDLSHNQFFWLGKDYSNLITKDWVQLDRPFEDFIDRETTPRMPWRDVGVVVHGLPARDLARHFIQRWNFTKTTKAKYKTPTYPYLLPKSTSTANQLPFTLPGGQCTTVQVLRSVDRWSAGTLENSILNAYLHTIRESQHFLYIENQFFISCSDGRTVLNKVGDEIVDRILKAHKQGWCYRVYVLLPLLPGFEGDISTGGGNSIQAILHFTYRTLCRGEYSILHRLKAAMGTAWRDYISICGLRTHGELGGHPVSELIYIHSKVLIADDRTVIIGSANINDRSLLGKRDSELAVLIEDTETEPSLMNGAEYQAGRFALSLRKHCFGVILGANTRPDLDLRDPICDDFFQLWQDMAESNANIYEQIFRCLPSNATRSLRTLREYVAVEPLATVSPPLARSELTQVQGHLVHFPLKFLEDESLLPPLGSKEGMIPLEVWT
# Chain of Phospholipase D2 (Homo sapiens) (O14939 whole entry, looked up): as above
row,SMILES,remaining activity
1,O=C(NCCN1CCC2(CC1)C(=O)NCN2c1cccc(F)c1)c1c(F)cccc1F,88% (inactive)
2,O=C(NCCN1CCC2(CC1)C(=O)NCN2c1ccccc1)C1(c2ccccc2)CCC1,87.6% (inactive)
3,CC(C)[C@@H](CN1CCC2(CC1)C(=O)NCN2c1ccccc1)NC(=O)c1cnc2ccccc2c1,59.3% (inactive)
4,O=C(NCCN1CCC2(CC1)C(=O)NCN2c1ccccc1)c1ccc2c(c1)C(=O)OC2=O,93.5% (inactive)
5,O=C(NCCN1CCC2(CC1)C(=O)NCN2c1ccccc1)c1cccc(Cl)n1,52.9% (inactive)
6,O=C(c1cnc2ccccc2c1)N1CC(N2CCC3(CC2)C(=O)NCN3c2ccccc2)C1,70% (inactive)
7,O=C(NCCN1CCC2(CC1)C(=O)NCN2c1ccccc1)c1cccnn1,88.2% (inactive)
8,O=C(N[C@@H](Cc1ccccc1)CN1CCC2(CC1)C(=O)NCN2c1ccccc1)c1ccc(F)c(F)c1,102% (inactive)
9,O=C(NCCN1CCC2(CC1)C(=O)NCN2c1ccc(Br)cc1)c1cnc2ccccc2c1,48.6% (active)
10,O=C(CCN1CCC2(CC1)C(=O)NCN2c1ccccc1)Nc1ccc(F)cc1,119% (inactive)
11,O=C(NCCN1CCC2(CC1)C(=O)NCN2c1cccc(Cl)c1)c1ccc(F)cc1,65.4% (inactive)
12,C[C@@H](CN1CCC2(CC1)C(=O)NCN2c1ccc(F)c(F)c1)NC(=O)c1cc2cc(F)ccc2[nH]1,4.81% (active)
13,CC1(C)C(C(=O)NCCN2CCC3(CC2)C(=O)NCN3c2ccccc2)C1(C)C,122% (inactive)
14,O=C(Cc1cccs1)NCCN1CCC2(CC1)C(=O)NCN2c1cccc(F)c1,77.8% (inactive)
15,C[C@@H](CN1CCC2(CC1)C(=O)NCN2c1ccc(F)c(F)c1)NC(=O)c1cnc2ccccc2c1,7.28% (active)
16,O=C(NCCN1CCC2(CC1)C(=O)NCN2c1cccc(F)c1)C12CC3CC(CC(C3)C1)C2,87.1% (inactive)
17,O=C(NCCN1CCC2(CC1)C(=O)NCN2c1cccc(F)c1)c1ccc(F)nc1,85.7% (inactive)
18,O=C(NCCN1CCC2(CC1)C(=O)NCN2c1cccc(F)c1)c1ccc(OC(F)(F)F)cc1,78% (inactive)

row,SMILES,remaining activity
1,CC(C)[C@@H](CN1CCC2(CC1)C(=O)NCN2c1ccccc1)NC(=O)c1ccc(F)cc1,74.9% (inactive)
2,O=C(NCCN1CCC2(CC1)C(=O)NCN2c1cccc(F)c1)c1cccc(F)c1,63.4% (inactive)
3,Cc1cccc(C(=O)N[C@@H](C)CN2CCC3(CC2)C(=O)NCN3c2ccccc2)c1,83.2% (inactive)
4,O=C(NCCCCCCN1CCC2(CC1)C(=O)NCN2c1ccccc1)c1cnc2ccccc2c1,127% (inactive)
5,O=C(NCCN1CCC2(CC1)C(=O)NCN2c1ccc(Br)cc1)c1ccc2ccccc2c1,52% (inactive)
6,O=C(NCCN1CCC2(CC1)C(=O)NCN2c1cccc(F)c1)C(c1ccccc1)c1ccccc1,92.3% (inactive)
7,CCCCOc1ccc(C(=O)NCCN2CCC3(CC2)C(=O)NCN3c2cccc(F)c2)cc1,95.2% (inactive)
8,COc1cc(C(=O)NCCN2CCC3(CC2)C(=O)NCN3c2ccccc2)ccc1N,38.8% (active)
9,O=C(NCCN1CCC2(CC1)C(=O)NCN2c1ccccc1)c1ccc(-c2ccccc2)o1,50.1% (inactive)
10,CCCCCC(=O)N(CCN1CCC2(CC1)C(=O)NCN2c1cccc(F)c1)C(=O)CCCCC,73.1% (inactive)
11,CCC(=O)N[C@@H](C)CN1CCC2(CC1)C(=O)NCN2c1ccccc1,95.3% (inactive)
12,O=C(NCCCN1CCC2(CC1)C(=O)NCN2c1ccccc1)c1ccc2ccccc2c1,98% (inactive)
13,O=C(c1ccc2ccccc2c1)N1CCCC1CN1CCC(n2c(=O)[nH]c3ccccc32)CC1 (stereo not given),49.9% (active) and 63.2% (inactive)
14,O=C(c1cnc2ccccc2c1)N1CCC[C@@H]1CN1CCC2(CC1)C(=O)NCN2c1ccccc1,106% (inactive)
15,COc1cc(OC)cc(C(=O)NCCN2CCC3(CC2)C(=O)NCN3c2cccc(F)c2)c1,84.7% (inactive)
16,O=C(NCCN1CCC2(CC1)C(=O)NCN2c1ccccc1)C(c1ccccc1)c1ccccc1,74.8% (inactive)
17,Cc1ccc(C(=O)NCCN2CCC3(CC2)C(=O)NCN3c2ccccc2)c(O)c1,85% (inactive)
